Reference: ChEMBL document CHEMBL1961873, “Compounds: GSK PKIS; Assays: Nanosyn kinase panel” (2012)

How the values were obtained:
[1] = target: T1, Serine/threonine-protein kinase Nek9 (Homo sapiens) (UniProt Q8TD19); conditions: at 1 µM;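 note: each value is a mean percent inhibition of NEK9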
T1 sequence (whole entry): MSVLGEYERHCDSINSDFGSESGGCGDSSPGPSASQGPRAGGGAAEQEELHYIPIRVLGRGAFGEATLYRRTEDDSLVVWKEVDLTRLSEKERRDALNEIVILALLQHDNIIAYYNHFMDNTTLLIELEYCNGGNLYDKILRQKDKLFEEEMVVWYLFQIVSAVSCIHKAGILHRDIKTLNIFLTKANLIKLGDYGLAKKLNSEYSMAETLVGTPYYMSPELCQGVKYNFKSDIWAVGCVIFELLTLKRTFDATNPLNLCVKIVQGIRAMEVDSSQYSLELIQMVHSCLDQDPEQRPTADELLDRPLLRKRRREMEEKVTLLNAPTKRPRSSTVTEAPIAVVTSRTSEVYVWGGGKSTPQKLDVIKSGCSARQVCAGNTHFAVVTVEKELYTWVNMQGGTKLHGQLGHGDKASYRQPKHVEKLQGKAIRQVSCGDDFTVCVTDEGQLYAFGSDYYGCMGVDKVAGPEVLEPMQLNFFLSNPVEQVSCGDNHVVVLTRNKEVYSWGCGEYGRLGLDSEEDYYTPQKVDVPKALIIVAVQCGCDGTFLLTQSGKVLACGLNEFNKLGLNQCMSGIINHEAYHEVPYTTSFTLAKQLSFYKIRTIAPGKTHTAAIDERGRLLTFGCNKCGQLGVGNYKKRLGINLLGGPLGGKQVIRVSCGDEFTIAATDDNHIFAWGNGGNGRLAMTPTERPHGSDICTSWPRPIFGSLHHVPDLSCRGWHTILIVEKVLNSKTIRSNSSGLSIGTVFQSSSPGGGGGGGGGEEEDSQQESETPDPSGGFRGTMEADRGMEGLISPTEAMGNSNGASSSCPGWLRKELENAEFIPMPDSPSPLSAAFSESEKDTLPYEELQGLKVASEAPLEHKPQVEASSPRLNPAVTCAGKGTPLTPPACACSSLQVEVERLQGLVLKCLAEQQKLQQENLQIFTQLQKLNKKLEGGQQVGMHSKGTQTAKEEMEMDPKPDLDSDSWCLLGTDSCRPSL

[2] = target: Serine/threonine-protein kinase PLK1 (Homo sapiens) (UniProt P53350); conditions: at 0.1 µM
Sequence of Serine/threonine-protein kinase PLK1 (Homo sapiens) (P53350 whole entry): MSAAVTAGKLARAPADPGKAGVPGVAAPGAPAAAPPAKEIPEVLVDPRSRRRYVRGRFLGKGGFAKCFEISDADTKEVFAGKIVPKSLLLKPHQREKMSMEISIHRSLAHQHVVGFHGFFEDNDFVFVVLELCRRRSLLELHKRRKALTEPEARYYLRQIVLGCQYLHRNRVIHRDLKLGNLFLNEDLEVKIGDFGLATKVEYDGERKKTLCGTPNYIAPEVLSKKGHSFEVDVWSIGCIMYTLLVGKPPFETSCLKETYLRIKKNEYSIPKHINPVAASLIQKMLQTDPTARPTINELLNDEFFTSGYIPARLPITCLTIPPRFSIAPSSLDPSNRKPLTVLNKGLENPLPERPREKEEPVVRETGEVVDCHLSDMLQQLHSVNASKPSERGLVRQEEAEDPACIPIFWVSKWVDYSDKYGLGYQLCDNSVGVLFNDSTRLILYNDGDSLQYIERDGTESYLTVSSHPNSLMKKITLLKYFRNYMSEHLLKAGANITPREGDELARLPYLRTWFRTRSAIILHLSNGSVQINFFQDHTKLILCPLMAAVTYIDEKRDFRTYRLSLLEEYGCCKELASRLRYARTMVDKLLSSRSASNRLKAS

[3] = target: Serine/threonine-protein kinase PLK1 (Homo sapiens) (UniProt P53350); conditions: at 1 µM
[4] = target: T2, Dual specificity protein kinase TTK (Homo sapiens) (UniProt P33981); conditions: at 0.1 µM
T2 sequence (whole entry): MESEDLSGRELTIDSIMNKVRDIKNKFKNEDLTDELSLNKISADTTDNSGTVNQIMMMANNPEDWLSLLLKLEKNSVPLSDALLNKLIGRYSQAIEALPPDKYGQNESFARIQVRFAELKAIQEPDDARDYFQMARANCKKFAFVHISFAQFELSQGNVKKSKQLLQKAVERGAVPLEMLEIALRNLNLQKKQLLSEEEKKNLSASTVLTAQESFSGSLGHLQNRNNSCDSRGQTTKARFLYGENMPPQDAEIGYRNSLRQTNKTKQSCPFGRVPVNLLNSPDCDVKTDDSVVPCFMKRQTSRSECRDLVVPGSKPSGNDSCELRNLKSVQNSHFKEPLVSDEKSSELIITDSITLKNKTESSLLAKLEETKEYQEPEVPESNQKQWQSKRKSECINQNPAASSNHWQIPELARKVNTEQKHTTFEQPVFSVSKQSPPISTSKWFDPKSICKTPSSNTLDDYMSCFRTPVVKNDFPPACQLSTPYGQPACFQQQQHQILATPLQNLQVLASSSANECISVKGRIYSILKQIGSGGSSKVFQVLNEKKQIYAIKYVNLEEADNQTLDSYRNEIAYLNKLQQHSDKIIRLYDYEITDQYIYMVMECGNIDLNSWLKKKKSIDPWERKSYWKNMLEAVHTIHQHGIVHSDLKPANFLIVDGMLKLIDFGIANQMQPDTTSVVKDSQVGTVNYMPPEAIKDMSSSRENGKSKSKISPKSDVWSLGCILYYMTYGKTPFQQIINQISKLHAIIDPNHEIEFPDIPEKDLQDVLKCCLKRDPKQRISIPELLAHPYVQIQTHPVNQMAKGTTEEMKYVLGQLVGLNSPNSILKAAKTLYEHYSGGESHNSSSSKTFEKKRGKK

[5] = system: T3, Receptor-type tyrosine-protein kinase FLT3 (Homo sapiens), P36888 [D835Y]; conditions: at 1 µM
T3 sequence (whole entry): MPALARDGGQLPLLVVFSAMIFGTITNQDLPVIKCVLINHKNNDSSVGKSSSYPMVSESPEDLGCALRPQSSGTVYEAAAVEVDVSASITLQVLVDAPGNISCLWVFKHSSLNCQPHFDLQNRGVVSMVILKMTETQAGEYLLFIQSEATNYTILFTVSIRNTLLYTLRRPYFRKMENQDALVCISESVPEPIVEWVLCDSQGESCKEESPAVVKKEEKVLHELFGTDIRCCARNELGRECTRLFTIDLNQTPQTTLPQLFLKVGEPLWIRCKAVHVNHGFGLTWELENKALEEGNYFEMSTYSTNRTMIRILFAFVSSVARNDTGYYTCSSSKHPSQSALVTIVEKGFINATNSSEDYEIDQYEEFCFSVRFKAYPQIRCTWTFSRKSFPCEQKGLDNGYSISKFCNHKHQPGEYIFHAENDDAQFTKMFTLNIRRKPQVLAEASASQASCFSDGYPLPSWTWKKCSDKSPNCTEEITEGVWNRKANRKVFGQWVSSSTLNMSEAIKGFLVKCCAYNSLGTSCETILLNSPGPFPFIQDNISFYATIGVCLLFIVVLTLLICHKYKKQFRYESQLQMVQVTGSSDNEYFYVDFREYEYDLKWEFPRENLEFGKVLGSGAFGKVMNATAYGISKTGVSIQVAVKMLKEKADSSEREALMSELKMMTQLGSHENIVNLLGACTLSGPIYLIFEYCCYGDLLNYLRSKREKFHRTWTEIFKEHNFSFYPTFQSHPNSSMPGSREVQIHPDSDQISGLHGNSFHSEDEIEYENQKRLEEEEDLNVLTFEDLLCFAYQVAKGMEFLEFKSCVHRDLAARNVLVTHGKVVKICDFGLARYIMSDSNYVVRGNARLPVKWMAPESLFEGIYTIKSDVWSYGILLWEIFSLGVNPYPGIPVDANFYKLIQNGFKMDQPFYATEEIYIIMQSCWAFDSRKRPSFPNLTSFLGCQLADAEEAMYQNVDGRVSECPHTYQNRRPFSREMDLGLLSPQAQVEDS

[6] = target: Vascular endothelial growth factor receptor 3 (Homo sapiens) (UniProt P35916); conditions: at 0.1 µM
Sequence of Vascular endothelial growth factor receptor 3 (Homo sapiens) (P35916 whole entry): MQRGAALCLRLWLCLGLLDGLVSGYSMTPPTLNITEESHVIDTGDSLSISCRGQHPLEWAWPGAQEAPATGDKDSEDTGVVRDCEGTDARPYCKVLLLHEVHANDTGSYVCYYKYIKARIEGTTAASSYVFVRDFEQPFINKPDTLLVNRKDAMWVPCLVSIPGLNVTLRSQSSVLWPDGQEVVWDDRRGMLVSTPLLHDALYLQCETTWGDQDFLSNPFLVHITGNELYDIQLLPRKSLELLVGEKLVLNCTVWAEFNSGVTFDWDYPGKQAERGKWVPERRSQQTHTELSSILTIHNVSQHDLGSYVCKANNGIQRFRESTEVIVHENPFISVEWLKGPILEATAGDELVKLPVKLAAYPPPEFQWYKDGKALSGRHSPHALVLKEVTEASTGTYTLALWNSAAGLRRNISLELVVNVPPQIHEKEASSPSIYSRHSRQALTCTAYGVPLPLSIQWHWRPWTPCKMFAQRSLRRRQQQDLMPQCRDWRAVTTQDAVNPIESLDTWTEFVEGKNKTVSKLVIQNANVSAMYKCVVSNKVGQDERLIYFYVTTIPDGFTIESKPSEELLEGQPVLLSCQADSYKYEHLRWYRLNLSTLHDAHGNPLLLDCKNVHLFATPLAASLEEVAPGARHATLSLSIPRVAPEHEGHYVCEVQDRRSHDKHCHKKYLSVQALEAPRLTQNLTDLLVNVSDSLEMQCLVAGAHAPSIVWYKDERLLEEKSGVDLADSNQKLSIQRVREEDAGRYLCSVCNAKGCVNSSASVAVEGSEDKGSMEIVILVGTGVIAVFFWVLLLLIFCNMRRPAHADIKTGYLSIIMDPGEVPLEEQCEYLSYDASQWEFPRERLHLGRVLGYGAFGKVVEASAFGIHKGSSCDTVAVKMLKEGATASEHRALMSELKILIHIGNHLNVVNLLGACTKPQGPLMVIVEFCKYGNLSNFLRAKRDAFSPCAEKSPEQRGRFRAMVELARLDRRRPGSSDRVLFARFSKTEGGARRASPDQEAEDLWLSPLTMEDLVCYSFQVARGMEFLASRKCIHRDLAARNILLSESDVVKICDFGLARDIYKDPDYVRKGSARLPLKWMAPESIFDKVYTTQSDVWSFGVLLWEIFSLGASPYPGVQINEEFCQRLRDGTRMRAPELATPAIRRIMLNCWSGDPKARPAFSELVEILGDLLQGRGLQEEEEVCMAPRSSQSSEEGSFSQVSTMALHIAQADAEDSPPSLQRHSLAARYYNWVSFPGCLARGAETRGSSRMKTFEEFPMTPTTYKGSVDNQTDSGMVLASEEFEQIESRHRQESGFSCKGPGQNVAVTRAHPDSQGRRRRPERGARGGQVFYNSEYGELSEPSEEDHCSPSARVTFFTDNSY

[7] = target: Vascular endothelial growth factor receptor 3 (Homo sapiens) (UniProt P35916); conditions: at 1 µM
[8] = target: Macrophage colony-stimulating factor 1 receptor (Homo sapiens) (UniProt P07333); conditions: at 0.1 µM
Sequence of Macrophage colony-stimulating factor 1 receptor (Homo sapiens) (P07333 whole entry): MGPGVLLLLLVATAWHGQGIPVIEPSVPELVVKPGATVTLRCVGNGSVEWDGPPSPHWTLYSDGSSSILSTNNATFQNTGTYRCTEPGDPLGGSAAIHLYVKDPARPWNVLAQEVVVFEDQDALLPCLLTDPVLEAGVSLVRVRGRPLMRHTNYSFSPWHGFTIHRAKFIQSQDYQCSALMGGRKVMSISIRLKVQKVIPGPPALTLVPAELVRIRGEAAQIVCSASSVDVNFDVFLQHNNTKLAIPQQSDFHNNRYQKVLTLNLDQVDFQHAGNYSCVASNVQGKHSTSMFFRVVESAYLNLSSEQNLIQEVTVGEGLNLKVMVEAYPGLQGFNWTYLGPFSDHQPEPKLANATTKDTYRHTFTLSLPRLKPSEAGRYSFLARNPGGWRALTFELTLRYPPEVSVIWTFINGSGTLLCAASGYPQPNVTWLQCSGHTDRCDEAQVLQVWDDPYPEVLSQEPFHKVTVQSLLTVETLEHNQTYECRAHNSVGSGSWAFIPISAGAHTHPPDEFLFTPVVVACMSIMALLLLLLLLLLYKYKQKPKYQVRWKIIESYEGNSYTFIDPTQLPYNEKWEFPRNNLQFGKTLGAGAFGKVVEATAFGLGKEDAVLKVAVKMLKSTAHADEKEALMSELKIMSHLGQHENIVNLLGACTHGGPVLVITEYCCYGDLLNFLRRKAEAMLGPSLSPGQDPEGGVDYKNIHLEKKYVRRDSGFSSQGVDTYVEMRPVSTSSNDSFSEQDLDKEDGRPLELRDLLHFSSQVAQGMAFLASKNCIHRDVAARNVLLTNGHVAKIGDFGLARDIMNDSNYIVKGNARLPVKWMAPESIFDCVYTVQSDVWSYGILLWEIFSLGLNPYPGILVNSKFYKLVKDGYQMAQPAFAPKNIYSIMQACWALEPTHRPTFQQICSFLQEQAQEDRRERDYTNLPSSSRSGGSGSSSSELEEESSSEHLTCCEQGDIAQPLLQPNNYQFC

[9] = target: Macrophage colony-stimulating factor 1 receptor (Homo sapiens) (UniProt P07333); conditions: at 1 µM
[10] = target: Tyrosine-protein kinase Fyn (Homo sapiens) (UniProt P06241); conditions: at 0.1 µM
Sequence of Tyrosine-protein kinase Fyn (Homo sapiens) (P06241 2-537 limits assumed): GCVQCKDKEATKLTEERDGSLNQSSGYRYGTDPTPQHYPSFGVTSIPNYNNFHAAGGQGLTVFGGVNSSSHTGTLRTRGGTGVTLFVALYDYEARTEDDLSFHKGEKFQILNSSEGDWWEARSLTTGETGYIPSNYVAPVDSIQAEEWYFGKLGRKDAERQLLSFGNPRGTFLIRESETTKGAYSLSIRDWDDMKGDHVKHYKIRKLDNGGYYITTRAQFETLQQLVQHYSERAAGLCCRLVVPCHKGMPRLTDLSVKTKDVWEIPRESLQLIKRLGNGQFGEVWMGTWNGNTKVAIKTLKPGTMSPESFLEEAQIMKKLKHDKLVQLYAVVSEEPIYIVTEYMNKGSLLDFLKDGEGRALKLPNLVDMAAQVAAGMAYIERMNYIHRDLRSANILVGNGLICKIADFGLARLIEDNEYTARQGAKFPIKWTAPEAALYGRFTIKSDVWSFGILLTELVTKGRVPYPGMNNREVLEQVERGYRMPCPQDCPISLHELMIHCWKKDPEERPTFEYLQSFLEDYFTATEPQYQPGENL

Row | Structure (SMILES) | inhibition [1] | inhibition [2] | inhibition [3] | inhibition [4] | inhibition [5] | inhibition [6] | inhibition [7] | inhibition [8] | inhibition [9] | inhibition [10]
1 | CS(=O)(=O)CCNCc1ccc(-c2ccc3ncnc(Nc4ccc(OCc5ccccc5)cc4)c3c2)o1 | 15.5% | 3.64% | 3.52% | 5.7% | -0.67% | -0.25% | 4.64% | 1.81% | 6.19% | 1.87%
2 | O=C(O[C@H]1CN[C@H](C#Cc2cc3ncnc(Nc4ccc(OCc5cccc(F)c5)c(Cl)c4)c3s2)C1)N1CCOCC1 | 13.5% | 3.78% | 4.55% | 12.4% | -1.26% | 6.24% | 3.14% | 1.07% | 1.72% | 3.75%
3 | O=C1Nc2ccccc2/C1=C1\CCc2cc(O)ccc21 | 8.07% | 4.12% | 4.17% | 12.1% | 70.6% | 7.22% | 24.6% | 17.3% | 59.6% | 5.55%
4 | COc1cc2c(cc1Nc1nc(Nc3cccc(F)c3C(N)=O)c3cc[nH]c3n1)N(C(=O)CN1CCN(C(C)C)CC1)CC2 | 6.33% | 4.96% | 25.8% | 11.4% | 2% | -0.29% | 4.32% | -0.95% | 5.37% | 1.51%
5 | OCCCNc1nccc(-c2c(-c3ccc(F)cc3)nn3cc(C(F)(F)F)ccc23)n1 | 0.58% | 3.57% | 1.96% | 3.55% | 1.7% | -2.7% | 2.54% | 1.88% | 6.34% | 0.07%
6 | NS(=O)(=O)c1cccc(N/C=C2\C(=O)Nc3ccccc32)c1 | 4.34% | 3.78% | 4.79% | 9.01% | 25.9% | 1.98% | 14.8% | 5.41% | 25.1% | 2.53%
7 | CN(C)CCNC(=O)Nc1ccc(N(C)c2ccnc(Nc3ccc(CS(C)(=O)=O)cc3)n2)cc1 | 4.76% | 3.28% | 3.61% | 6.19% | 5.12% | 2.39% | 4.9% | 14.8% | 67.3% | 1.66%
8 | CCN1CCC(C(=O)Nc2n[nH]c3nnc(-c4cccc(F)c4F)cc23)CC1 | 3.91% | -0.35% | -0.89% | -0.14% | 1.33% | 1.09% | 0.68% | -1.42% | 7.94% | 1.4%
9 | COc1ccc(-c2nn3ncccc3c2-c2ccnc(Nc3ccc(F)c(F)c3)n2)cc1 | 7.17% | 1.8% | 2.27% | 15.1% | 2.1% | 4.09% | 8.94% | 5.19% | 14.8% | 2.85%
10 | N#Cc1ccc2c(-c3ccnc(NC4CC4)n3)c(-c3ccc(F)cc3)nn2c1 | 4.02% | 2.66% | 0.98% | 2.64% | 4.7% | -1.37% | 4.18% | -2.75% | 4.65% | -0.41%
11 | COc1cc(Nc2ncc(-c3ccccc3)o2)cc(OC)c1 | 7.35% | 4.62% | 2.5% | 10% | 36.7% | 1.25% | 9.4% | 14.5% | 56.3% | 2.7%
12 | Cc1cc(O)cc(C)c1/C=C/c1cncc(C(=O)OC(C)(C)C)c1 | 2.6% | 0.53% | 2.82% | 6.3% | 2.14% | 1.44% | 1.34% | 7.66% | 38.6% | 8.16%
13 | COc1ccc(Nc2ncc(-c3ccccc3)o2)cc1OC | 9.31% | 2.85% | 1.53% | 2.17% | 47.1% | 5.08% | 25.5% | 21.9% | 77.2% | 4.17%
14 | CCOc1ccc2c(-c3ccnc(Nc4cc(OC)cc(C(F)(F)F)c4)n3)cnn2n1 | 7.2% | 0.53% | 1.68% | -0.36% | 17% | 15.8% | 22.8% | 2.34% | 17.2% | 3.33%
15 | CCS(=O)(=O)c1ccc(OC)c(Nc2ncc(-c3cccc(F)c3)o2)c1 | 16.1% | 7.8% | 9.98% | 10.5% | 60.3% | 36.4% | 86.8% | 33.7% | 66.7% | 30.1%
